Experimental data as given in the supplement of paper PMC12282887.
± gives the standard deviation of the averaged measurements.

Experiments:
Experiment in all cases: promoter activity interaction Z-score (Lux/OD deviation from empty-vector control); higher = stronger promoter induction by the compound
[1] = test system: E. coli BW25113 acrABp lux reporter
How it was run: (§1)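 E. coli BW25113 (wild type or marA, soxS or rob deletion) carrying low-copy luxCDABE promoter reporters grew in 40 µl LB Lennox in 384-well plates at 37°C. Each compound was tested at four 1:2 dilutions in biological duplicates. OD600 and luminescence were read every 30 min for 12 h. Areas were taken over 0–8 h (wild type) or 1–9 h (mutants), and wells below 10% of median growth area were removed. The score is the Z-transformed residual of growth-normalised luminescence fitted against the empty-vector control.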

[2] = test system: E. coli BW25113 micFp lux reporter
How it was run: as §1

[3] = test system: E. coli BW25113 ompFp lux reporter
How it was run: as §1

[4] = test system: E. coli BW25113 robp lux reporter
How it was run: as §1

[5] = test system: E. coli BW25113 soxSp lux reporter
How it was run: as §1

[6] = test system: E. coli BW25113 tolCp lux reporter
How it was run: as §1

[7] = 28.4 µg/ml, genetic background: wild type
[8] = 28.4 µg/ml, genetic background: ΔmarA
[9] = 28.4 µg/ml, genetic background: Δrob
[10] = 28.4 µg/ml, genetic background: ΔsoxS
[11] = 56.8 µg/ml, genetic background: wild type
[12] = 56.8 µg/ml, genetic background: ΔmarA
[13] = 56.8 µg/ml, genetic background: Δrob
[14] = 56.8 µg/ml, genetic background: ΔsoxS
[15] = 113.7 µg/ml, genetic background: wild type
[16] = 113.7 µg/ml, genetic background: ΔmarA
[17] = 113.7 µg/ml, genetic background: Δrob
[18] = 113.7 µg/ml, genetic background: ΔsoxS
[19] = 227.3 µg/ml, genetic background: wild type
[20] = 227.3 µg/ml, genetic background: ΔmarA
[21] = 227.3 µg/ml, genetic background: Δrob
[22] = 227.3 µg/ml, genetic background: ΔsoxS

Compound: COc1ccc(CCN(C)CCCC(C#N)(c2ccc(OC)c(OC)c2)C(C)C)cc1OC (stereo unspecified) [Verapamil]
- promoter activity interaction Z-score [1, 7]: -0.0103 ± 0.0068
- promoter activity interaction Z-score [1, 8]: 0.651 ± 0.14
- promoter activity interaction Z-score [1, 9]: -0.17 ± 0.16
- promoter activity interaction Z-score [1, 10]: -0.0848 ± 0.7
- promoter activity interaction Z-score [1, 11]: 0.383 ± 0.58
- promoter activity interaction Z-score [1, 12]: 0.649 ± 0.29
- promoter activity interaction Z-score [1, 13]: 0.236 ± 0.12
- promoter activity interaction Z-score [1, 14]: -0.365 ± 0.9
- promoter activity interaction Z-score [1, 15]: 0.623 ± 0.79
- promoter activity interaction Z-score [1, 16]: 2.27 ± 1.4
- promoter activity interaction Z-score [1, 17]: 0.0537 ± 0.02
- promoter activity interaction Z-score [1, 18]: -0.0861 ± 0.73
- promoter activity interaction Z-score [1, 19]: 0.502 ± 0.14
- promoter activity interaction Z-score [1, 20]: 2.09 ± 0.52
- promoter activity interaction Z-score [1, 21]: 0.279 ± 0.19
- promoter activity interaction Z-score [1, 22]: 0.136 ± 0.55
- promoter activity interaction Z-score [2, 7]: 0.174 ± 0.55
- promoter activity interaction Z-score [2, 8]: 0.00711 ± 0.17
- promoter activity interaction Z-score [2, 9]: 0.232 ± 0.1
- promoter activity interaction Z-score [2, 10]: -0.114 ± 0.26
- promoter activity interaction Z-score [2, 11]: 0.0628 ± 0.15
- promoter activity interaction Z-score [2, 12]: 0.0935 ± 0.19
- promoter activity interaction Z-score [2, 13]: 0.195 ± 0.062
- promoter activity interaction Z-score [2, 14]: -0.187 ± 0.36
- promoter activity interaction Z-score [2, 15]: 0.65 ± 0.19
- promoter activity interaction Z-score [2, 16]: 0.105 ± 0.032
- promoter activity interaction Z-score [2, 17]: 0.115 ± 0.16
- promoter activity interaction Z-score [2, 18]: -0.238 ± 0.43
- promoter activity interaction Z-score [2, 19]: 0.41 ± 0.066
- promoter activity interaction Z-score [2, 20]: -0.0581 ± 0.06
- promoter activity interaction Z-score [2, 21]: -0.1466 ± 0.00035
- promoter activity interaction Z-score [2, 22]: -0.0743 ± 0.052
- promoter activity interaction Z-score [3, 7]: -0.365 ± 0.11
- promoter activity interaction Z-score [3, 8]: -1.14 ± 0.89
- promoter activity interaction Z-score [3, 9]: -0.51 ± 0.49
- promoter activity interaction Z-score [3, 10]: -0.279 ± 0.15
- promoter activity interaction Z-score [3, 11]: -0.296 ± 0.077
- promoter activity interaction Z-score [3, 12]: -0.384 ± 0.03
- promoter activity interaction Z-score [3, 13]: -0.384 ± 0.42
- promoter activity interaction Z-score [3, 14]: -0.491 ± 0.42
- promoter activity interaction Z-score [3, 15]: 0.443 ± 0.46
- promoter activity interaction Z-score [3, 16]: 0.589 ± 0.067
- promoter activity interaction Z-score [3, 17]: 0.355 ± 1.1
- promoter activity interaction Z-score [3, 18]: -0.599 ± 0.19
- promoter activity interaction Z-score [3, 19]: 1.21 ± 0.48
- promoter activity interaction Z-score [3, 20]: 1.56 ± 0.13
- promoter activity interaction Z-score [3, 21]: 1.4 ± 0.93
- promoter activity interaction Z-score [3, 22]: 1.09 ± 0.35
- promoter activity interaction Z-score [4, 7]: 0.158 ± 0.075
- promoter activity interaction Z-score [4, 8]: 0.0269 ± 0.54
- promoter activity interaction Z-score [4, 9]: 0.215 ± 1.7
- promoter activity interaction Z-score [4, 10]: 0.00204 ± 1.1
- promoter activity interaction Z-score [4, 11]: 1.19 ± 0.91
- promoter activity interaction Z-score [4, 12]: -0.42 ± 0.62
- promoter activity interaction Z-score [4, 13]: -0.201 ± 0.23
- promoter activity interaction Z-score [4, 14]: 0.308 ± 0.86
- promoter activity interaction Z-score [4, 15]: 1.4 ± 0.44
- promoter activity interaction Z-score [4, 16]: 1.73 ± 0.022
- promoter activity interaction Z-score [4, 17]: 0.608 ± 0.43
- promoter activity interaction Z-score [4, 18]: -0.00665 ± 0.6
- promoter activity interaction Z-score [4, 19]: 1.1 ± 0.18
- promoter activity interaction Z-score [4, 20]: 2.29 ± 0.91
- promoter activity interaction Z-score [4, 21]: 0.783 ± 1.4
- promoter activity interaction Z-score [4, 22]: 1.05 ± 0.94
- promoter activity interaction Z-score [5, 7]: -0.18 ± 0.32
- promoter activity interaction Z-score [5, 8]: -0.165 ± 0.065
- promoter activity interaction Z-score [5, 9]: 0.0441 ± 0.32
- promoter activity interaction Z-score [5, 10]: -0.273 ± 0.25
- promoter activity interaction Z-score [5, 11]: -0.187 ± 0.26
- promoter activity interaction Z-score [5, 12]: -0.0917 ± 0.18
- promoter activity interaction Z-score [5, 13]: -0.138 ± 0.19
- promoter activity interaction Z-score [5, 14]: -0.142 ± 0.42
- promoter activity interaction Z-score [5, 15]: 0.17 ± 0.18
- promoter activity interaction Z-score [5, 16]: -0.0904 ± 0.16
- promoter activity interaction Z-score [5, 17]: -0.00688 ± 0.12
- promoter activity interaction Z-score [5, 18]: -0.0619 ± 0.28
- promoter activity interaction Z-score [5, 19]: -0.0451 ± 0.043
- promoter activity interaction Z-score [5, 20]: -0.359 ± 0.078
- promoter activity interaction Z-score [5, 21]: -0.361 ± 0.061
- promoter activity interaction Z-score [5, 22]: -0.0524 ± 0.36
- promoter activity interaction Z-score [6, 7]: 0.46 ± 1.1
- promoter activity interaction Z-score [6, 8]: -0.252 ± 0.52
- promoter activity interaction Z-score [6, 9]: 1.67 ± 0.9
- promoter activity interaction Z-score [6, 10]: 0.403 ± 0.82
- promoter activity interaction Z-score [6, 11]: 0.842 ± 0.79
- promoter activity interaction Z-score [6, 12]: 0.112 ± 0.0026
- promoter activity interaction Z-score [6, 13]: 1.38 ± 0.88
- promoter activity interaction Z-score [6, 14]: 0.773 ± 0.7
- promoter activity interaction Z-score [6, 15]: 1.44 ± 0.11
- promoter activity interaction Z-score [6, 16]: 0.195 ± 0.35
- promoter activity interaction Z-score [6, 17]: 0.654 ± 0.3
- promoter activity interaction Z-score [6, 18]: 0.501 ± 1.5
- promoter activity interaction Z-score [6, 19]: 0.0187 ± 0.66
- promoter activity interaction Z-score [6, 20]: -0.769 ± 0.041
- promoter activity interaction Z-score [6, 21]: -0.237 ± 0.19
- promoter activity interaction Z-score [6, 22]: -0.139 ± 0.8
